This note sets out measurements from PubChem BioAssay (NCI).

SMILES strings stand for the structures. The panel holds about 79,000 compounds, 15% with a hit somewhere; the sample as a whole holds those more often. Values without a mark were called inactive. Active and inactive are the calls of the source. Rule as the data show it: active = growth inhibition above about 70%; inactive = the rest.

Experiment [1] can be described thus: NCI Yeast Anticancer Drug Screen. Data for the rad50 strain (AID 155).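 Also: 0% = growth of vehicle-only cultures of the same strain.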 Particulars: S. cerevisiae rad50 strain growth inhibition; at 50.0 µM; hits give high values. Summed up: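 Inhibition values express reduced yeast growth in compound-treated cultures relative to vehicle-treated controls.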
Experiment [2] in a line: NCI Yeast Anticancer Drug Screen. Data for the mec2-1 strain (AID 157). Particulars: S. cerevisiae mec2-1 strain, at 50.0 µM, hits give high values. Summed up:
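Yeast mec2-1 mutant treated with compound. Readout: growth inhibition vs vehicle controls.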

The nature of experiment [3]: NCI Yeast Anticancer Drug Screen. Data for the sgs1 mgt1 strain (AID 161).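 Also: 0% = growth of cultures given vehicle only.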 Particulars: S. cerevisiae sgs1 mgt1 strain, at 50.0 µM, hits give high values. Summed up: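 Mutant yeast exposed to compound; growth scored against vehicle-only wells.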
The nature of experiment [4]: NCI Yeast Anticancer Drug Screen. Data for the cln2 rad14 strain (AID 165).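 Also: 0% = growth equal to vehicle treated cultures.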 Particulars: S. cerevisiae cln2 rad14 strain, at 50.0 µM, hits give high values. The essentials: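 cln2 rad14 yeast strain; compound exposure; growth inhibition read vs vehicle controls.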
Experiment [5] can be described thus: NCI Yeast Anticancer Drug Screen. Data for the bub3 strain (AID 167). Particulars: S. cerevisiae bub3 mutant strain, at 50.0 µM, hits give high values. The essentials: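 Steps: expose the mutant yeast strain to compound; grow alongside vehicle-treated cultures; measure growth; express inhibition against the vehicle cultures.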
A short description of experiment [6]: NCI Yeast Anticancer Drug Screen. Data for the mlh1 rad18 strain (AID 175). The settings on record: S. cerevisiae mlh1 rad18 strain growth inhibition; at 50.0 µM; hits give high values. Summed up: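 Yeast w/ defined DNA-repair lesions; compound exposure; growth vs vehicle controls → % inhibition.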

In the case of `C/C(=C1\SC(=S)N(C2OC(CO)C(O)C(O)C2O)C1=O)c1ccco1` (centres undefined), the growth inhibition is -14% in experiment [1]; -9.3% in experiment [2]; -33.2% in experiment [3]; -0.85% in experiment [4]; -3.3% in experiment [5]; -32.9% in experiment [6].
For `Nc1nc(-c2cc(Br)ccc2N=NN2CCOCC2)nc2ccc(Br)cc12`, the growth inhibition in experiment [1] was 98.8% (active); in experiment [2], 99.1% (active); in experiment [3], 99.3% (active); in experiment [4], 98.8% (active); in experiment [5] it was 99% (active); in experiment [6] it was 99% (active).
As for `Cc1ccc(N=Nc2ccc(C)cc2NC(=O)c2ccc(Cl)c(Cl)c2)cc1`, the growth inhibition in experiment [1] is -9.6%; in experiment [2] it was -11.2%; in experiment [3], -12%; in experiment [4], -13.1%; in experiment [5], 7.8%; in experiment [6], -20.4%.
Regarding `CC(=O)c1ccc(I)cc1`, the growth inhibition in experiment [1] was 5.15%; in experiment [2], -11.7%; in experiment [3], 24.6%; in experiment [4] it was 13.8%; in experiment [5] it was 14.1%; in experiment [6] it was 18.1%.
Turning to `Nc1ccc([N+](=O)[O-])c(C(=O)O)c1`, the growth inhibition in experiment [1] is -10.2%; in experiment [2], -26.9%; in experiment [3], -15%; in experiment [4] it was 15.9%; in experiment [5], -15.1%; in experiment [6] it was -6.9%.
Turning to `CCCCCCCCCCCCCCCCCCNC(=S)/N=C\C(C(=O)Nc1ccccc1C)=C(/C)O`, the growth inhibition in experiment [1] is -9.8%; in experiment [2], -11.8%; in experiment [3] it was 5.85%; in experiment [4], 0.55%; in experiment [5], -21.4%; in experiment [6] it was -5.65%.
On to `COC(=O)c1nc(=S)[nH]c(C(=O)OC)c1C(=O)c1cccc2ccccc12`, for which the growth inhibition in experiment [1] was 8.6%; in experiment [2] it was 34.4%; in experiment [3] it was 4.35%; in experiment [4], -24.3%; in experiment [5], -5.5%; in experiment [6] it was 13.1%.
Take `Clc1cnc2ccccc2c1`: the growth inhibition in experiment [1] is 24.4%; in experiment [2], 6%; in experiment [3], 14.1%; in experiment [4], 22.8%; in experiment [5] it was 2.7%; in experiment [6] it was 28.8%.
With `O=C(Nc1ccccc1)Sc1nc2ccccc2s1`, the growth inhibition in experiment [1] was 24.5%; in experiment [2], 17.8%; in experiment [3], 45.5%; in experiment [4], 13.7%; in experiment [5] it was 53.9%; in experiment [6], 27.6%.
For `CC[O-].CC[O-].O=C1c2ccccc2C(=O)c2c(O)ccc([O-])c21.O=C1c2ccccc2C(=O)c2c(O)ccc([O-])c21.[Ti+4]`, the growth inhibition in experiment [1] is -20.6%; in experiment [2], 1.75%; in experiment [3], -3.45%; in experiment [4], -4.3%; in experiment [5], -17.9%; in experiment [6], -14.8%.
Turning to `Clc1cccc(-c2nc3cccc4c3n2Cc2ncccc2-4)c1`, the growth inhibition was -47.8% in experiment [1]; -37% in experiment [2]; -42.5% in experiment [3]; -9.4% in experiment [4]; 0.65% in experiment [5]; -44.4% in experiment [6].
As to `N#CCCBr`, the growth inhibition in experiment [1] was 23.9%; in experiment [2], 0.15%; in experiment [3], 7.45%; in experiment [4], -22.6%; in experiment [5], 15.7%; in experiment [6], 31.1%.
Take `CC1CN(C(=O)/C=C/C(=O)OC2CCCCC2)C(C)CN1C(=O)/C=C/C(=O)OC1CCCCC1` (centres undefined): the growth inhibition was 0.2% in experiment [1]; -3.15% in experiment [2]; -7.9% in experiment [3]; 1.7% in experiment [4]; -4.45% in experiment [5]; -27.2% in experiment [6].
With `O=S(=O)(O)c1ccccc1/C=N\N=C\c1ccccc1S(=O)(=O)O`, the growth inhibition in experiment [1] is 10.8%; in experiment [2], 1.85%; in experiment [3], 11.7%; in experiment [4], 17.4%; in experiment [5], -6.4%; in experiment [6], 12.8%.
Turning to `COc1cc(C2c3cc4c(cc3[C@@H](Nc3ccc(C#N)cc3)C3COC(=O)[C@H]23)OCO4)cc(OC)c1O` (some centres undefined), the growth inhibition was 87.5% (active) in experiment [1]; 89.7% (active) in experiment [2]; 89.5% (active) in experiment [3]; 85.5% (active) in experiment [4]; 89% (active) in experiment [5]; 88.3% (active) in experiment [6].
For `CCCCC(O)(CCCC)CC(C)(C)C`, the growth inhibition in experiment [1] is -3.3%; in experiment [2], 1.6%; in experiment [3], -9%; in experiment [4], 18.7%; in experiment [5], 2.65%; in experiment [6], -1.35%.
With `COC(=O)c1cc(C)c(C)c2c1NC(=O)CNC2=O`, the growth inhibition was -4.1% in experiment [1]; -4.2% in experiment [2]; 3.95% in experiment [3]; 19.8% in experiment [4]; -3.7% in experiment [5]; 7.95% in experiment [6].
Regarding `O=C(CCSC(=S)Nc1ccc(Cl)cc1)NNc1ccccc1`, the growth inhibition was 1.8% in experiment [1]; -25.1% in experiment [2]; -0.65% in experiment [3]; -30.4% in experiment [4]; 6.6% in experiment [5]; 18.2% in experiment [6].
`OCCN(CCO)c1ccc(O)cc1`: the growth inhibition in experiment [1] was -6.85%; in experiment [2], 2.3%; in experiment [3] it was -17.1%; in experiment [4], 13.6%; in experiment [5], -3.6%; in experiment [6], -11.7%.
